# GLD-1 TGE inh: GLD-1-TGE RNA interaction inhibition (C. elegans). Q17339. purified GLD-1 + fluorescein TGE RNA, fluorescence polarization. inhibition, % at 5.96 µM. 320,000 tested, 0.44% active;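 active = percent inhibition above a per-plate cutoff, the plate mean of test compounds plus 3 SD, cut at about 30% in these data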;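 also: 0% = DMSO wells with GLD-1 and probe and 100% = wells lacking GLD-1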
# Target sequence (Q17339 whole entry, looked up): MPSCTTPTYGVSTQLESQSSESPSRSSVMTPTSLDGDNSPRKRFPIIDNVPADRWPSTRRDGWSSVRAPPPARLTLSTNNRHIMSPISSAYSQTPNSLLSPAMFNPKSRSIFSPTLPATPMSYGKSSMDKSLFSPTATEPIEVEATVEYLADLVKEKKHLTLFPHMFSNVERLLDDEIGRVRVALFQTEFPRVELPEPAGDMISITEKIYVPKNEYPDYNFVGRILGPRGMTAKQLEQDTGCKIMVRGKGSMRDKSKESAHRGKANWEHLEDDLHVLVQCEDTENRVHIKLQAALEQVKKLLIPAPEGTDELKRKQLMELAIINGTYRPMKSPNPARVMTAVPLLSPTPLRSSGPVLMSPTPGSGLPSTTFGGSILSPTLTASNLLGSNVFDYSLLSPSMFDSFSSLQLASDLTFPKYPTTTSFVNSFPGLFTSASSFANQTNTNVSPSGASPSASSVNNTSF
# EBV gp42 block: EBV gp42 inhibition. Fluorescence polarization binding assay, mP read-out. inhibition, % (tested at 21.74 µM). 220,000 tested, 0.42% active; in the data active = inhibition above about 50%
# Bcl-xL primary: Bcl-xL (human) inhibition; Q07817; GST-Bcl-xL / FITC-Bim BH3 peptide fluorescence polarization; inhibition, % at 10.9 µM; 320,000 tested, 0.7% active;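 active = inhibition above the mean of all tested compounds plus 3 SD, cutoff set per campaign, cut at about 30% in these data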;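 also: 0% = DMSO wells and 100% = unlabeled Bim-BH3 peptide competitor; inhibitors lower millipolarization by displacing the labeled peptide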
# eLon inh: E. coli protease La inhibition; purified E. coli Lon protease, fluorescence polarization; inhibition, % at 7.94 µM; 360,000 tested, 0.42% active; AID 602123; in the data active = inhibition above about 13%, passing the limit was not always enough;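 also: 0% = enzyme with probe and DMSO and 100% = no enzyme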
# MEX-5 binding: C. elegans MEX-5 TCR-2 RNA binding activity; Q9XUB2; MEX-5/FITC-TCR2 RNA binding, fluorescence polarization; active compounds read low; activity score (negative = inhibition of binding), % at 10 µM; 300,000 tested, 0.38% active; AID 1832;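 active = inhibition past about -25% in most replicates, and total fluorescence under double the plate's negative control median, limit read from the data; inconclusive = replicates evenly split on the limit, or fluorescence at least double controls; inactive = too little inhibition in most replicates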;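 also: 0% = DMSO and -100% = 5 µM competing unlabeled TCR2 RNA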
# MCL1 BIM primary: MCL1-BIM-BH3 interaction inhibition (human) | Q07820 | GST-MCL1 / FITC-Bim-BH3 fluorescence polarization | inhibition, % at 10.9 µM | 320,000 tested, 0.68% active;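 active = inhibition above the mean inhibition of all tested compounds plus 3 SD, set per campaign, cut at about 40% in these data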;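 also: 0% = DMSO wells and 100% = unlabeled Bim-BH3 peptide control; higher means more loss of mP so more displacement of Bim peptide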
# Bcl-xL conf: counter-screen for MCL1 inhibitors: confirmation of human Bcl-xL inhibitors. AID 2166. 1,700 tested, 54% active. GST-Bcl-xL / FITC-Bim BH3 peptide FP binding. inhibition, % at 10.9 µM. shares compounds with MCL1 BIM primary;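 active = inhibition above a cutoff equal to the mean inhibition of all tested compounds plus 3 SD, cut at about 30% in these data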;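 also: 0% = DMSO wells and 100% = unlabeled Bim BH3 control peptide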
# MCL1 BIM confirm: confirmation of human MCL1 and BIM-BH3 interaction inhibitors | inhibition, % at 10.9 µM | AID 2168 | GST-MCL1 / FITC-Bim-BH3 fluorescence polarization | shares compounds with MCL1 BIM primary | 1,700 tested, 61% active;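 active = inhibition above the average of all tested compounds plus 3 SD, cut at about 40% in these data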;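 also: 0% = DMSO wells and 100% = unlabeled Bim-BH3 control peptide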
# An asterisk follows results filed as active; ? = inconclusive; · = no result given. Rows were chosen to be rich in hits. Some 1.4% of all compounds tested hit in one or more screens of this group.
SMILES,GLD-1 TGE inh,EBV gp42 block,Bcl-xL primary,eLon inh,MEX-5 binding,MCL1 BIM primary,Bcl-xL conf,MCL1 BIM confirm
Cc1ccc2nc3c(cc(C(=O)NCC4CCCO4)c(=N)n3C3CCCC3)c(=O)n2c1 (centres undefined),8,·,4,-2,?,3,·,·
O=C(CSc1ccc(S(=O)(=O)N2CCCC2)cn1)Nc1ccc([N+](=O)[O-])cc1C(F)(F)F,·,·,·,6,·,·,·,·
COc1ccc2c(c1)CCN1C2CCN2C(=O)CCC21 (centres undefined),21,9,45*,4,-6,56*,19,16
COc1ccc(C2C=C(c3ccc(C)cc3)Nc3ncnn32)cc1 (centres undefined),·,38,·,0,-6,·,·,·
COc1ccccc1CNC(=O)CN1C(=O)c2cccc(N)c2C1=O,103*,·,93*,-2,0,107*,43*,54*
Cc1ccc(C(=O)NCC(=O)OCC(=O)N2CC(C)OC(C)C2)cc1 (centres undefined),-3,·,2,-11,1,-2,·,·
COc1cc(/C=C2\SC(=S)N(C(C(=O)O)c3ccccc3)C2=O)ccc1O (centres undefined),-51,-66,-2,-117,?,0,·,·
CCN(CC)c1ccc2cc(-c3nc(-c4ccc(OC)cc4)cs3)c(=O)oc2c1,67*,92*,107*,·,·,110*,115*,134*
O=C(Cc1c(F)cccc1Cl)Nc1ccc(S(=O)(=O)Nc2nccs2)cc1,-7,·,6,-1,·,6,·,·
O=C(CSc1nnc(SCc2ccccc2)s1)N/N=C/C=C\c1ccco1,1,53*,1,-5,0,43*,31*,59*
Cc1ccc(NC(=O)CNC(=O)C2CCCCC2)nc1,1,·,-3,-5,-2,-5,·,·
CCC(C)[C@H](NC(=O)C1CC(=O)N(c2ccc3c(c2)OCO3)C1)C(=O)NC1CCCCC1 (some centres undefined),38*,·,54*,5,-21,60*,60*,78*
CC(OC(=O)[C@H](C)NC(=O)c1ccccc1Cl)C(=O)NCc1ccc2c(c1)OCO2 (some centres undefined),9,·,5,-7,-2,0,·,·
CCOc1ccc(NC(=O)c2cccc(-n3cccc3)c2)cc1S(=O)(=O)N1CCOCC1,12,·,0,0,·,67*,4,56*
CC1CCc2sc(NC(=O)C3CC(Cl)=CCC3C(=O)O)c(C#N)c2C1 (centres undefined),0,-1,2,-2,0,1,·,·
COc1ccc(NC(=O)CSCC(=O)OCc2cccc(OC)c2OC)cc1,8,·,-4,-7,1,-8,·,·
Cn1c2ccccc2c2cc(/C=N/NC(=O)c3cc(O)ccc3O)ccc21,8,·,32*,5,1,57*,62*,93*
O=c1oc2ccccc2c2oc3cc(O)c(O)cc3c12,1,12,29,-1,0,71*,34*,74*
CCOC(=O)C(C#N)C(=N)C1C(=O)OC2CCCCC21 (centres undefined),·,·,·,0,·,·,·,·
Oc1ccc(/C=N/N2CCCCC2)c(O)c1O,26,·,38*,6,-29*,54*,12,6
C[C@H](CO)N1C[C@H](C)[C@@H](CN(C)Cc2ccc(Oc3ccccc3)cc2)Oc2c(NS(=O)(=O)c3cn(C)cn3)cccc2C1=O,2,·,·,-3,·,·,·,·
COc1ccc(C2(C)C(C#N)C(=O)NC(=O)C2C#N)cc1 (centres undefined),·,·,·,-11,·,·,·,·
COCCNC(=O)C1(C)CCCN(C(=O)c2ccc3c(c2)CCO3)C1 (centres undefined),·,·,·,-7,·,·,·,·
CC(=O)Nc1ccc(NC(=O)COc2cccc3ccccc23)cc1,·,·,·,1,·,·,·,·
COc1cc(OC)cc(C(=O)NCCCCCCNC(=O)c2cc(OC)cc(OC)c2)c1,24,·,44*,5,·,48*,38*,49*
SMILES,GLD-1 TGE inh,EBV gp42 block,Bcl-xL primary,eLon inh,MEX-5 binding,MCL1 BIM primary,Bcl-xL conf,MCL1 BIM confirm
CCn1c(SCC(=O)c2ccc(O)c(O)c2)nnc1-c1ccccc1OC,-6,-8,10,-9,-7,45*,14,41*
CCC(C)C(NC(N)=O)C(=O)Nc1ccc(C(=O)OC)cc1 (centres undefined),1,-15,1,1,0,-6,·,·
O=c1[nH]c(=S)[nH]c2nc(-c3ccccc3)cnc12,4,·,13,-5,-5,17,·,·
O=C1NC(=S)SC1=C1CCCC1,-7,-16,12,-6,4,44*,26,60*
CC(=O)Nc1ccc(C=NNc2ccc([N+](=O)[O-])cc2S(=O)(=O)Nc2ccccc2C(=O)O)cc1,1,·,·,-22,·,·,·,·
CCCOc1cccc(C2C(C(=O)c3ccco3)=C(O)C(=O)N2c2nnc(C)s2)c1 (centres undefined),56*,·,41*,8,-32*,54*,56*,72*
Cc1ccc2[nH]c3c(c2c1)CN(C(=O)CN(C)CC1OCCO1)CC3,53*,8,58*,9,-7,61*,9,11
CCN(CC)S(=O)(=O)c1ccc(NC(=O)COC(=O)CNS(=O)(=O)/C=C/c2ccccc2)cc1,1,5,5,-4,·,7,·,·
O=Cc1c(Cl)nc2ccccn2c1=O,19,1,56*,15,-1,59*,10,11
Cc1ccc(C(=O)O)cc1N1C(=O)c2cccc3c([N+](=O)[O-])ccc(c23)C1=O,50*,·,82*,14,-24,102*,47*,76*
Cc1nnc(C)c2c(C)n(-c3ccccc3N)c(C)c12,46*,5,96*,19,-5,94*,14,14
CS(=O)(=O)Nc1nc2n(n1)C(c1ccccc1)C=C(c1ccc(Br)cc1)N2 (centres undefined),157*,58*,157*,99*,-69*,181*,134*,164*
COc1cccc(C(=O)N(c2ccc(OC)cc2OC)C2C=CS(=O)(=O)C2)c1 (centres undefined),28,1,61*,10,0,54*,5,3
O=C(CC1C[C@H](C(=O)N2CCOCC2)[C@@]2(CCC3CCCC3)c3[nH]c4ccccc4c3CCN2C1=O)NCc1cccc(C(F)(F)F)c1 (some centres undefined),·,·,·,3,·,·,·,·
O=c1cc(-c2ccc(O)cc2)oc2c(O)c(O)c(O)c(O)c12,-1,-3,10,-13,·,47*,15,54*
